We go through 17 targets from the supplement of paper PMC10849652.

The full data set covers some 8,800 targets. This sample favours those with a hit. About 0.5% of all pairs of compound and target were hits.

Sequence of UniProt Q9UGU0 (Q9UGU0 whole entry, looked up): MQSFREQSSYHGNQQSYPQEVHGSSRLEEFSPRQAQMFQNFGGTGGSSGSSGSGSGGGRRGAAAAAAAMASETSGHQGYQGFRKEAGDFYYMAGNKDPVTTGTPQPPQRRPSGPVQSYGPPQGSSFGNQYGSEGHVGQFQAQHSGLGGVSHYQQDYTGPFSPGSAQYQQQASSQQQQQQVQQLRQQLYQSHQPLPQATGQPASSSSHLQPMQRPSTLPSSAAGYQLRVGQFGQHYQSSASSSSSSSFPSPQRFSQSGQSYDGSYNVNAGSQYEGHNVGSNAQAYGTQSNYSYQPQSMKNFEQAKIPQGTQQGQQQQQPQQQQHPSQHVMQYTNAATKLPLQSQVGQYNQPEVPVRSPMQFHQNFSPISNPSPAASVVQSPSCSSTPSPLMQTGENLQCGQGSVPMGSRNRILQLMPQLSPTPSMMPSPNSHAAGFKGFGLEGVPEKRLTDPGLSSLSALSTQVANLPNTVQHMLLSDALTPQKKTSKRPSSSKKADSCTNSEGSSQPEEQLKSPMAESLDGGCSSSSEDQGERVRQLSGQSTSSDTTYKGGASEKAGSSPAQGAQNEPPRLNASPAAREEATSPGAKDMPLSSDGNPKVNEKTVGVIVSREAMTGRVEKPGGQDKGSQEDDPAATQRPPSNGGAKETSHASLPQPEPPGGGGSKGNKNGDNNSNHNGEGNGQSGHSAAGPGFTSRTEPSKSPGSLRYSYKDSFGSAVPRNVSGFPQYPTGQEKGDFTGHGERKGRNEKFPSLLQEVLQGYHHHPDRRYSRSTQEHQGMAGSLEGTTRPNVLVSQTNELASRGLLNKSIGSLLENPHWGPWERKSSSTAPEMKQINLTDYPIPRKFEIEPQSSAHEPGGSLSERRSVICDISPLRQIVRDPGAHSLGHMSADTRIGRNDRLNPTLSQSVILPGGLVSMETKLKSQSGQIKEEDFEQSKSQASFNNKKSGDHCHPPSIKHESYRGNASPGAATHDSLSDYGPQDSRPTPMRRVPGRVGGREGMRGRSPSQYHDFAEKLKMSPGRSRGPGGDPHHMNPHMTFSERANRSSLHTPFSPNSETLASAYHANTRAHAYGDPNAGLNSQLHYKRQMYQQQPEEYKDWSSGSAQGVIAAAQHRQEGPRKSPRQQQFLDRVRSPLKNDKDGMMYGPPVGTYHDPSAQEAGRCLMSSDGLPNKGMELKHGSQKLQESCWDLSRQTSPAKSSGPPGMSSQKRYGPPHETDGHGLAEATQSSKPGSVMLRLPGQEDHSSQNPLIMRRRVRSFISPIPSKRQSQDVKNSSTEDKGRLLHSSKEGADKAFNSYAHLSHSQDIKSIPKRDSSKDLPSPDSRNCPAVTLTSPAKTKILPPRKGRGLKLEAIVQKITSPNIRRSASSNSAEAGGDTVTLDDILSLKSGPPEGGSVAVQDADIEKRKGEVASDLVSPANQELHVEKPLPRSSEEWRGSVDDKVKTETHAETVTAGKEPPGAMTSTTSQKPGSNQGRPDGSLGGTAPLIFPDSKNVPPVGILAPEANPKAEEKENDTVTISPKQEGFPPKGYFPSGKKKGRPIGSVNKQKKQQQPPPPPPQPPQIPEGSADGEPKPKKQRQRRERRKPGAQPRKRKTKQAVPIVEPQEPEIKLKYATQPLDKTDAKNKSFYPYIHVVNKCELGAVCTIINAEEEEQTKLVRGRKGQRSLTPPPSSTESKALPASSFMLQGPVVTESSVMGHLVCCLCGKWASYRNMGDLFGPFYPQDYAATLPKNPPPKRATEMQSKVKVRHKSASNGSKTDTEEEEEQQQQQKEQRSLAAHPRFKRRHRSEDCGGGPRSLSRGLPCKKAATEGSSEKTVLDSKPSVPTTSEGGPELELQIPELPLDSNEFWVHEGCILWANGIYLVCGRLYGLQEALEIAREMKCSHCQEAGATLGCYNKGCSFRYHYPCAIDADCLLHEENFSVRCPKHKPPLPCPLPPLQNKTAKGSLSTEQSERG
Sequence of UniProt P21580 (P21580 whole entry, looked up): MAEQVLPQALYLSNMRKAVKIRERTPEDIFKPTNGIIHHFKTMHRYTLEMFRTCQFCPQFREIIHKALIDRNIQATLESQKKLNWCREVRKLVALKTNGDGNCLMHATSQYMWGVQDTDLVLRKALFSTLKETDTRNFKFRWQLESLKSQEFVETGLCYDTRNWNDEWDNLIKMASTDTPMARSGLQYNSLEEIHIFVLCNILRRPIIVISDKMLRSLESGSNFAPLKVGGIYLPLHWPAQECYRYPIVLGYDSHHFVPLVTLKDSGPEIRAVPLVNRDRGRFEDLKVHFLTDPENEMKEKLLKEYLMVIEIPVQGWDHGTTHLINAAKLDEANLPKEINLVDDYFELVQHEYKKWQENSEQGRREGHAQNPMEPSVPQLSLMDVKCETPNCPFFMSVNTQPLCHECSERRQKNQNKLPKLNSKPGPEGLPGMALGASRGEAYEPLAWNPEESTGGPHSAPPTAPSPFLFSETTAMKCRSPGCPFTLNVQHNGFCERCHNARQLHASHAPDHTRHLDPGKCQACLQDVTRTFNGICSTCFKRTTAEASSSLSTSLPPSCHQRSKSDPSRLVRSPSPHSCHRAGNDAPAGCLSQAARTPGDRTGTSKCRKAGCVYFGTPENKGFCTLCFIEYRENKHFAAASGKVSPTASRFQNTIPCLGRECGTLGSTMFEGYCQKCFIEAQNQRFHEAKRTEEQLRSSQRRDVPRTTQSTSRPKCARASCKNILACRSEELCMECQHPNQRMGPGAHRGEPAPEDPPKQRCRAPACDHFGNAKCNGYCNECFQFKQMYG
Sequence of UniProt Q8TD43 (Q8TD43 whole entry, looked up): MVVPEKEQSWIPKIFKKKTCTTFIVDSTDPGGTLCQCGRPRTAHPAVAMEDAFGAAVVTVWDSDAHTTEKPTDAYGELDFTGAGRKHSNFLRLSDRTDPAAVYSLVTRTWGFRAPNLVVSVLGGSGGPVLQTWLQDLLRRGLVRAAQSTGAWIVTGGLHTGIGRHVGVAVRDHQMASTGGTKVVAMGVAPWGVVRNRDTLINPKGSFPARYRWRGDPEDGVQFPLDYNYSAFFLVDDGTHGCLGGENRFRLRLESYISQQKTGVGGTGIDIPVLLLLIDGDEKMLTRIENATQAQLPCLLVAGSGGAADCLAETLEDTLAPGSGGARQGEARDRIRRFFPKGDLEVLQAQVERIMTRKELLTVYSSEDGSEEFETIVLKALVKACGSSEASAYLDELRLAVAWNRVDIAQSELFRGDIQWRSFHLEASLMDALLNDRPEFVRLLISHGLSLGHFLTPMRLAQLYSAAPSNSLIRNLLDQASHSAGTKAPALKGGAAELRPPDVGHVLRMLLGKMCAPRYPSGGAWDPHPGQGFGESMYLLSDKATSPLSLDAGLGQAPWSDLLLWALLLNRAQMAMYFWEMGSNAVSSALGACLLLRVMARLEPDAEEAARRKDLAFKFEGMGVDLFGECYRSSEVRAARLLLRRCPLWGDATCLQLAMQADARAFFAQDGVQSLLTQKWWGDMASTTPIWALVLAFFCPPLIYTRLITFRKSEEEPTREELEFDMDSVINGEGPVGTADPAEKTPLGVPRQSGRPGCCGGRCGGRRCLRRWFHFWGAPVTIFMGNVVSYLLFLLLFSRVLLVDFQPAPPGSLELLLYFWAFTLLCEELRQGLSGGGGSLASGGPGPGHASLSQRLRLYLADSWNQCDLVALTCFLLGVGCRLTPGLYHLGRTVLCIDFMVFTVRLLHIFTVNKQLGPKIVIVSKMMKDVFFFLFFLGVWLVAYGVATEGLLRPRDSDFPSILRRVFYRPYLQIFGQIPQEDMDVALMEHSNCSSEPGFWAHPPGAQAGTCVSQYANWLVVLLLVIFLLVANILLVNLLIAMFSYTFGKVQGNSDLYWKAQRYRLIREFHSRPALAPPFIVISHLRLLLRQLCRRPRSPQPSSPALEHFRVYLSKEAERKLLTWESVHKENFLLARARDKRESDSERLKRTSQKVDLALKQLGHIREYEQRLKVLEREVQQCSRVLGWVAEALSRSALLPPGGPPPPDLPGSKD
Sequence of UniProt O43399 (O43399 whole entry, looked up): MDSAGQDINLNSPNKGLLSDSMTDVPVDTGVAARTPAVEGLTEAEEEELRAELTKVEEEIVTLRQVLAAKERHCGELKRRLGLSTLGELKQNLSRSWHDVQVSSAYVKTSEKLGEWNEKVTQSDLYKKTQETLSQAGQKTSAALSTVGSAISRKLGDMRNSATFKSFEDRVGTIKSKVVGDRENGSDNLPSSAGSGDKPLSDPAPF
Sequence of UniProt Q8NDZ6 (Q8NDZ6 whole entry, looked up): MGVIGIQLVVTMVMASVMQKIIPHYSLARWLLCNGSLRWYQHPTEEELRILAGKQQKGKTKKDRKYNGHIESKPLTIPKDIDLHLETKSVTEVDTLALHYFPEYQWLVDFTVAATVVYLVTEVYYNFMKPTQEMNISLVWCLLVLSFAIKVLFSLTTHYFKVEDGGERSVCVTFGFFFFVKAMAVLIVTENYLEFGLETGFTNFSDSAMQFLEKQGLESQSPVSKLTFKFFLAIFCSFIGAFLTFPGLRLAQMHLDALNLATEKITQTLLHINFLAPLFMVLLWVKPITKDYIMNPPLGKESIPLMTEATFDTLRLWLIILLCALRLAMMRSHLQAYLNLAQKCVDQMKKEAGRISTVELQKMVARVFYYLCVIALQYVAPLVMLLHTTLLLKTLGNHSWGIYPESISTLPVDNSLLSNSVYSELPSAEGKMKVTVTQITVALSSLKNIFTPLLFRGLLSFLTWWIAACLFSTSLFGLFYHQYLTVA
Sequence of UniProt P62328 (P62328 whole entry, looked up): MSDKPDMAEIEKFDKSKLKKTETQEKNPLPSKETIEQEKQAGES
Sequence of UniProt P0C1Z6 (P0C1Z6 whole entry, looked up): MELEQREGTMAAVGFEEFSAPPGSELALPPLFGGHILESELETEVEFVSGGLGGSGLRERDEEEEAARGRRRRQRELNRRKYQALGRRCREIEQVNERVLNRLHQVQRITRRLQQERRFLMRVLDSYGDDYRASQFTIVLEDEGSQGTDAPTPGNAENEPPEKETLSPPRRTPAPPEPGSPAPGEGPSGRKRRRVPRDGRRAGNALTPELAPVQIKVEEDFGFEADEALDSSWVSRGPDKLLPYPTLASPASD

Compound in this assay: C1=CC=C(C=C1)[C@H](COC2=CC3=C(C=C2)NC(=O)N3)NC(=O)C4=CC=CN(C4=O)CC5=CC(=C(C=C5)F)F
As to the kind of experiment: log2 fold change, soluble protein after heating vs DMSO (PISA); higher = thermal stabilisation; K562 lysate, 10 uM; active = over 0.2 and 3.5 SD of the protein, either way, in both replicates (recomputed). A digest of the protocol:
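Log-two fold change in thermal stability relative to solvent controls is reported from duplicates. For each sample, crude K562 extract from dounce-homogenised pellets in PBS pH 7.4 with 1 mM MgCl2, at 1 mg/mL protein, was treated with 10 μM compound for 30 min. Aliquots heated for 3 min across 48°C-58°C were pooled, brought to 0.5% NP-40 at 4°C and cleared at 21,000xg for 90 min. The supernatant was quantified by TMTpro 16plex LC-MS/MS with channel sums equalised.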
On to TASP1 (UniProt Q9H6P5), for which the log2 fold change is 0.027 (inactive). The result for TUBB6 (UniProt K7ES63) reads -0.115 (inactive); that for TENM4 (UniProt Q6N022), -0.057 (inactive); that for TUBB4A (UniProt P04350), 0.015 (inactive). The result for TMEM161B (UniProt Q8NDZ6) reads -0.07 (inactive); that for TRPM4 (UniProt Q8TD43), -0.074 (inactive); that for TM2D3 (UniProt Q9BRN9), 0.023 (inactive).

As for TMSB4X (UniProt P62328), the log2 fold change is -0.935 (active). The result for TNFAIP3 (UniProt P21580) reads 0.052 (inactive); that for TFPT (UniProt P0C1Z6), -0.176 (inactive); that for TCF20 (UniProt Q9UGU0), 0.022 (inactive). For TUBB4A (UniProt M0QYM7), the log2 fold change is -0.207 (inactive). With TLE3 isoform 5 (UniProt Q04726) the figure was -0.061 (inactive); with TFPI (UniProt P10646), 0.053 (inactive); with TUBA4A (UniProt C9JQ00), -0.111 (inactive). The result for TPD52L2 isoform 3 (UniProt O43399) reads -0.058 (inactive); that for TNIK isoform 5 (UniProt Q9UKE5), 0.008 (inactive).
